# aSyn 5UTR inh: 5' untranslated region of α-synuclein, MLPCN primary screen | alpha-synuclein 5'UTR reporter, inhibitor activity | inhibition, % (tested at 7.5 µM) | 300,000 tested, 0.82% active | AID 1813; in the data active = inhibition above about 60%;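 note: H4 neuroglioblastoma cells stably carrying SNCA 5'UTR luciferase fusion; 0% = DMSO wells and 100% = positive control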
# Ba/F3 V617F tox: reduce viability of Ba/F3 cells dependent on JAK2V617F; Ba/F3 EpoR-JAK2V617F viability, ATP luminescence; inhibition, % at 5.6 µM; 220,000 tested, 1.1% active; AID 1446;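 active = inhibition above the campaign mean plus 3 SD over all tested compounds, cut at about 24% in these data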;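 note: cytokine-independent growth of Ba/F3 cells driven by EpoR plus mutant JAK2; 0% = DMSO-treated cells and 100% = JAK inhibitor I control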
# KLF5 inh: kruppel-like factor 5 inhibition; DLD-1 KLF5 promoter-luciferase reporter, luminescence; inhibition, % at 5 µM; 290,000 tested, 0.23% active; AID 1700;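 active = inhibition above a per-plate limit of that plate's mean compound inhibition plus 3 SD, cut at about 60% in these data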;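 note: 0% = DMSO wells and 100% = LY294002 at 200 µM; higher means less KLF5 promoter-driven luciferase light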
# IEC-6 tox: IEC-6 cytotoxicity, counter-screen for KLF5 inhibitors; AID 1825; 290,000 tested, 0.78% active; luminescence viability; inhibition, % at 5 µM;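 note: 0% = plate median of test compound wells and 100% = cytotoxic reference compound wells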
# BaF3 tox: counter-screen for JAK2V617F inhibitors: parental Ba/F3 viability inhibitors; CellTiter-Glo ATP luminescence; inhibition, % at 5.6 µM; 220,000 tested, 1.1% active;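 active = inhibition above a per-campaign cutoff, the mean inhibition of all tested compounds plus 3 SD, cut at about 27% in these data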;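 note: 0% = DMSO wells and 100% = JAK Inhibitor I control wells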
# APP 5UTR inh: APP translation inhibition; SH-SY5Y APP 5'UTR-luciferase reporter, luminescence; inhibition, % at 2 µM; 190,000 tested, 0.82% active;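 active = inhibition above a set limit, derived from the sample mean plus 3 SD, cut at about 45% in these data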
# IEC-6 cytotox cf: confirmation of cytotoxic compounds in rat IEC-6 intestinal epithelial cells; AID 1907; shares compounds with IEC-6 tox; IEC-6 rat intestinal epithelial viability, luminescence; inhibition, % at 5 µM; 1,900 tested, 63% active;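 note: 0% = vehicle and 100% = reference cytotoxic drug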
# * hit, by the source's call; nt = not tested or not shown. Compounds with a hit are over-represented: about 2.2% of the library has one in this group of screens. Cut-off read from the data, not from the text of the source, unless noted: active = inhibition above about 22%; inactive = the rest.
SMILES,aSyn 5UTR inh,Ba/F3 V617F tox,KLF5 inh,IEC-6 tox,BaF3 tox,APP 5UTR inh,IEC-6 cytotox cf
CNC(=O)Oc1ccc(C(=O)N2c3ccccc3NC(=O)C2C)cc1 (stereo not given),1,nt,0,-6,nt,nt,nt
CC/C=C/CC(=O)N[C@@H](c1ccccc1)[C@@H](O)C(=O)O[C@H]1C[C@@]2(O)[C@@H](OC(=O)c3ccccc3)C3[C@](C)(C(=O)[C@H](OC(C)=O)C(=C1C)C2(C)C)[C@@H](O)C[C@H]1OC[C@@]31OC(C)=O (stereo not given in full),77*,nt,49,92*,nt,nt,86*
CC/C(=C\C=C\[C@@H]1C=C[C@@H]2CCC[C@H]2[C@@H]1C(=O)c1ccc[nH]1)[C@@H]1O[C@@H]([C@@H](C)C(=O)O)CC[C@@H]1C,45,55*,12,39*,31*,-2,33*
O=C(NC1(C(F)(F)F)Oc2ccccc2O1)N1CCC2(CC1)OCCO2,-15,8,-6,3,4,14,nt
c1ccc(-c2cc(-c3ccccc3)[n+](-c3ccccc3)c(-c3ccccc3)c2)cc1,-1,99*,39,47*,97*,nt,47*
Cc1nc2ccccc2c(=O)n1-c1ccc(Br)cn1,-176,25*,-31,22*,51*,nt,-2
Cc1c2ccncc2c(C)c2c1[nH]c1ccccc12,114*,84*,4,49*,74*,67*,49*
Cc1ccc(NC2=NCCCS2)cc1Cl,-47,nt,-18,-5,nt,nt,nt
Cc1cccnc1-n1c(-c2ccccc2)nc2ccccc2c1=O,-1,1,-41,-3,6,2,nt
Cc1cc(S(=O)(=O)NCc2ccccc2)ccc1OCC(=O)N1CCN(C)CC1,12,1,-2,2,5,-6,nt
COC(=O)C[C@]1(C(=O)OC)CN(C#N)N(c2ccc(Cl)cc2)C12c1ccccc1-c1ccccc12,96*,98*,37,101*,97*,96*,93*
C[C@@]1(CO)[C@H](O)CC[C@@]2(C)[C@H]1CC[C@H]1C[C@@H]3C[C@@]12CC[C@]3(O)CO,73*,99*,23,87*,91*,83*,80*
CCC(C)C(=O)N[C@@H](c1ccccc1)[C@@H](O)C(=O)O[C@H]1C[C@@]2(O)[C@@H](OC(=O)c3ccccc3)C3[C@](C)(C(=O)[C@H](OC(C)=O)C(=C1C)C2(C)C)[C@@H](O)C[C@H]1OC[C@@]31OC(C)=O (stereo not given in full),103*,nt,56,92*,nt,nt,81*
CC(=O)c1ccc(OCC(=O)N2CCCC(N(C)Cc3ccccc3)C2)cc1 (stereo not given),-21,nt,-40,2,nt,nt,nt
Cc1nn(Cc2ccc(Cl)cc2Cl)c(Cl)c1C(=O)O,12,-1,-13,-11,4,6,nt
C=CCn1c(O)c(C(C)=NCc2cc(OC)cc(OC)c2)c(=O)[nH]c1=O,38,45*,-5,28*,28*,26,34*
COc1cc(C(=O)N/N=C/C23CC[C@@H](O)CC2(O)CC[C@@H]2[C@@H]3CCC3(C)C(C4=CC(=O)OC4)CCC23O)ccc1O (stereo not given in full),35,-7,4,4,-3,nt,nt
CC(=O)O[C@@]12CO[C@@H]1C[C@H](OC1OCC(O)C(O)C1O)[C@@]1(C)C(=O)[C@H](O)C3=C(C)[C@@H](OC(=O)[C@H](O)[C@@H](NC(=O)c4ccccc4)c4ccccc4)C[C@@](O)([C@@H](OC(=O)c4ccccc4)C12)C3(C)C (stereo not given in full),-11,nt,16,57*,nt,nt,46*
COc1ccc(C2=CC(c3ccc(OC)c(OC)c3)c3c(c4ccccc4oc3=O)O2)cc1OC (stereo not given),-42,0,-2,28*,-1,nt,21
Cc1ccc(-c2cc(-c3ccc(C)cc3)[n+](C)o2)cc1,-2,91*,-16,25*,73*,-20,23*
COc1ccc(OC)c(NC(=O)N2C[C@H]3C[C@@H](C2)c2cccc(=O)n2C3)c1,16,nt,-21,-1,nt,nt,nt
O=C(Nc1cccc2ccccc12)c1nn(C23CC4CC(CC(C4)C2)C3)cc1Br,12,1,-6,1,3,-1,nt
CN1CCN(Cc2nc3ccccc3n2C)CC1,-19,-2,-14,-4,3,-7,nt
COc1ccc(CNCCc2c(C)[nH]c3ccc(OC(F)(F)F)cc23)c(OC)c1,90*,nt,-12,38*,nt,nt,22*
CCC(=Nc1cccc(C(F)(F)F)c1)c1c(O)n(C)c(=O)n(C)c1=O,-9,-3,2,0,0,nt,nt
SMILES,aSyn 5UTR inh,Ba/F3 V617F tox,KLF5 inh,IEC-6 tox,BaF3 tox,APP 5UTR inh,IEC-6 cytotox cf
CCCCCC(=O)N[C@@H](c1ccccc1)[C@@H](O)C(=O)O[C@H]1C[C@@]2(O)[C@@H](OC(=O)c3ccccc3)C3[C@](C)(C(=O)[C@H](O)C(=C1C)C2(C)C)[C@@H](OC1OCC(O)C(O)C1O)C[C@H]1OC[C@@]31OC(C)=O (stereo not given in full),7,nt,17,68*,nt,nt,54*
Nc1ccc2ccc3cccc[n+]3c2c1,2,nt,-16,-4,nt,nt,nt
Cc1cc(C=O)c(C)n1C1CCCCC1,-1,-4,-4,1,1,2,nt
CC(NC1CCCCC1)C(O)C12CC3CC(CC(C3)C1)C2 (stereo not given),-27,-1,-22,-3,2,6,nt
CCCC[N+]12CCC(CC1)C(=C(c1ccccc1)c1ccccc1)C2,21,2,-33,-2,11,8,nt
CN1C2CCC1/C(=C/c1ccccn1)C(=O)/C2=C\c1ccccn1,nt,100*,9,59*,103*,95*,95*
COc1ccc(CCNCc2ccccc2F)cc1OC,-7,-4,-38,1,2,37,nt
